# High-throughput results (PubChem)
# Shiga toxin inh = Shiga toxin inhibition | Vero cells, Shiga toxin protein synthesis inhibition reporter | AID 2315 | actives 9.2% (n = 290,000) | inhibition, % at 38.7 µM; in the data active means inhibition mostly above about 28%, no sharp cut-off; inactive means mostly below about 43%; further: 0% is about no effect
# CHX counter = affects cycloheximide protein synthesis inhibition readout, counter-screen; cell reporter, cycloheximide protein synthesis inhibition counterscreen; max response, %; actives 12% (n = 300,000); AID 2314; in the data active means max response mostly above about 13%, no sharp cut-off; inactive means mostly below about 14%; further: read at 38.3 µM for the half of the compounds with a filed dose; 0% is about no effect
# LmPK inh = inhibitors of Leishmania mexicana pyruvate kinase; Potency, µM (series often up to 57.5 µM), inactives show at the top dose activity change, negative = inhibition, actives largely listed as inhibitors; AID 1721; Q27686; purified LmPK, Kinase-Glo ATP luminescence, 1 h; actives 0.37% (n = 290,000); further: potency means the concentration at half of the fitted maximal effect; on the % scale 0 is the no-effect control and ±100 the full control effect
# Target sequence (Q27686 whole entry, looked up): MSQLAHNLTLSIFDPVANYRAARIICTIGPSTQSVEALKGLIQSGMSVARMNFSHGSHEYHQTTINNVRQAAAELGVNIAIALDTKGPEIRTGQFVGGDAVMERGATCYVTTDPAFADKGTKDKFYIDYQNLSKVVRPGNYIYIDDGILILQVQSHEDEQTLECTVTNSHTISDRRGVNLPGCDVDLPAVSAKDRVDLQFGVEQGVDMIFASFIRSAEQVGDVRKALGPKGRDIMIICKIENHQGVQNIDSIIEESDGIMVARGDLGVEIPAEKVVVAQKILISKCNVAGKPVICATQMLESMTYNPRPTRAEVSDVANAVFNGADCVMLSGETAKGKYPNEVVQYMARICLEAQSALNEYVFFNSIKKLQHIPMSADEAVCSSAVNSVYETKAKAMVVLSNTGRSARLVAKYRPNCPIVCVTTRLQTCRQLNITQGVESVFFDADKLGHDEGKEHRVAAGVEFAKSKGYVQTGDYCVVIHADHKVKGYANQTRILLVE
#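 qHTS format; LmPK 0.1 nM; substrates PEP 0.5 mM and ADP 0.1 mM. One-hour room-temperature incubation, then coupled luciferase luminescence; 0.5 nM enzyme wells mark activation.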
# TbPYK inhibitor = inhibitors of Trypanosoma brucei pyruvate kinase. Q57TT1. TbPYK enzyme, Kinase-Glo Plus ATP luminescence, 45 min. Potency, µM (series often up to 76.8 µM), inactives show top-dose activity, negative = inhibition, most hits filed as inhibitors. actives 0.12% (n = 410,000); further: potency means the concentration at half of the fitted maximal effect; on the % scale 0 is the no-effect control and ±100 the full control effect; nearly all actives have a fitted effect of over 50% in size
#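 Glycolytic pyruvate kinase of T. brucei was incubated with substrate, test compound and 130 uM ADP for 45 minutes at room temperature. Luminescent Kinase-Glo Plus signal was measured after 10 minutes.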
# Giardia FBPA inh = Giardia lamblia aldolase inhibition | purified Giardia FBPA | Potency, µM (series often up to 59.6 µM), for inactives: at the top dose activity, negative = inhibition, actives largely listed as inhibitors | actives 0.71% (n = 290,000) | AID 2451; further: potency means the concentration at half of the fitted maximal effect; on the % scale 0 is the no-effect control and ±100 the full control effect; nearly all actives have a fitted effect of over 55% in size
#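 40 nM FBPA preincubated 10 min at RT with compound (up to 57.5 uM final), then substrate plus GAPDH/TPI/NAD/arsenate coupling and diaphorase/resazurin added. Fluorescence read after 20 min at RT, 525/598 nm.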
# RE007 growth inh = less growth of the S. pombe RE007 Vpr strain; S. pombe RE007 Vpr strain, BacTiter-Glo ATP luminescence, 24 h; Potency, µM (titrated, usually from 92.2 µM), inactives show at the top dose activity change, negative = less growth, usual class: inhibitors; actives 0.21% (n = 360,000); AID 651644; active means well fitted falling curve with a large enough effect; inconclusive means small, poorly fitted or top-dose-only effect; inactive means no such curve, though single readings can be large or run the other way; further: potency means the concentration at half of the fitted maximal effect; on the % scale 0 is the no-effect control and ±100 the full control effect; nearly all actives have a fitted effect of over 50% in size
#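 Fission yeast strain RE007, carrying one chromosomally integrated HIV-1 vpr copy, was seeded at OD 0.01 in PMG+AL medium with 23 nL pinned compound. After 24 h at 30 °C and 99% humidity, viability was read by BacTiter-Glo luminescence.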
# Numbers without * were called inactive; ? = inconclusive; . = not tested or not shown. Shown is part of a subset that was picked to be rich in hits. Unless noted, the call rests on the fitted dose curve; in most records, active means well fitted curve in the direction sought with a large enough effect; inconclusive means small, poorly fitted or top-dose-only effect, or another doubt; inactive means no such curve, though single readings can be large; an effect the other way counts as inactive or inconclusive.
SMILES,Shiga toxin inh,CHX counter,LmPK inh,TbPYK inhibitor,Giardia FBPA inh,RE007 growth inh
O=C(c1cc(F)ccc1F)N1CCC(N2CCC(C(=O)N3CCCC3)CC2)CC1,2.5,17.3*,0.5%,-0.1%,.,17.0%
O=S(=O)(NCCc1ccc(Cl)cc1)c1ccc(N2CCCCS2(=O)=O)cc1,.,.,.,-5.9%,.,.
CC(=O)c1ccc(N2CCN(S(=O)(=O)c3c(C)[nH]c(C)c3C(=O)N3CCCC3)CC2)cc1,11.5,10.8,-0.1%,1.6%,-1.0%,-7.1%
Cn1c(=O)c2c(nc(N/N=C/c3cccs3)n2C)n(C)c1=O,17.0,12.3,6.9%,-1.1%,?,5.3%
Cc1ccccc1-c1noc(-c2ccccc2F)n1,68.0*,35.6*,?,0.2%,0.7%,-16.1%
Cc1ccc(-c2ccc(SCC(=O)Nc3nonc3C)nn2)cc1,41.8*,26.8*,0.1%,-8.8%,-10.3%,-9.8%
COc1ccc(Nc2ncnc3c2c(C)c(C)n3CCO)cc1,72.5*,47.5*,-0.6%,-5.7%,4.9%,-1.5%
CCOC(=S)SCc1cn2ccc(C)cc2n1,11.9,33.7*,-2.8%,-1.7%,?,-0.7%
O=C(CSc1nccn1C1CCCC1)Nc1cccc(F)c1,.,.,.,5.4%,.,.
CC(=O)c1ccc(OCc2cc(C(=O)N(C)C3CCOC3)no2)cc1 (configuration not stated),-8.0,3.5,-6.1%,-0.6%,.,6.5%
C[n+]1c(/C=C/c2ccc(O)cc2)ccc2ccccc21,64.3*,49.8*,-0.7%,4.7%,-2.4%,-27.7%
CCCCNc1sc(S(=O)(=O)CCC)nc1S(=O)(=O)c1ccc(C)cc1,.,.,.,-2.0%,.,.
COc1ccc(OC)c(CNC(=O)C2CCCCN2S(=O)(=O)c2ccc(F)cc2)c1 (configuration not stated),.,.,.,2.5%,.,.
COc1cc(C(=O)NC(C)Cc2cccs2)cc(OC)c1OC (configuration not stated),-5.0,-3.3,4.0%,0.5%,6.2%,14.9%
COc1ccc(NC(=O)Cn2nnc(C(=O)NCc3cccs3)c2N)cc1,-4.5,-2.0,3.2%,0.4%,-12.6%,18.2%
COc1ccc(NC(=O)c2sc3nc(C)c(C(=O)Nc4ccc(C)cc4C)c(-c4ccc(C)o4)c3c2N)cc1,.,.,.,-7.7%,.,.
CCN(CC)c1ccc(CNc2ccc3c(c2)ncn3CC)cc1,17.4,11.7,-2.9%,0.8%,7.9%,-9.8%
CN(Cc1cccc2cnccc12)C(=O)c1cc(COc2ccc(F)cc2Cl)on1,32.3,22.8*,1.3%,-3.3%,8.4%,-8.6%
COCCCC1CCN(C(=O)c2cc(COc3cc(C)ccc3C)on2)CC1,161.6*,55.7*,3.1%,-7.3%,.,-10.8%
CN(C)S(=O)(=O)c1ccc(SCC(=O)Nc2ccc3c(c2)OCCO3)nc1,.,.,.,-1.9%,.,0.1%
Cn1c(=S)n(/N=C/c2cccs2)c2ccccc21,46.1*,25.3*,2.9%,-9.4%,-6.4%,-9.5%
CC(Cc1cccs1)NC(=O)Nc1cccc(Cl)c1 (configuration not stated),69.0*,59.5*,9.1%,-1.3%,-12.5%,?
CCCCOc1ccc(CN2CCCCC2)cc1,44.8*,17.3*,3.0%,-3.5%,-2.0%,-5.3%
Cc1cnc(NC(=O)Cc2ccc(C)c(C)c2)s1,47.3*,20.1*,-4.1%,-3.8%,-11.0%,15.1%
COc1ccc(NC(=O)c2cc([N+](=O)[O-])ccc2O)cc1,-20.9,-4.7,12.6µM*,?,-21.8%,6.31µM*
O=C(NN=Cc1ccccc1)NN=Cc1ccccc1,.,.,.,-4.1%,.,3.0%
O=C(N/N=C\c1cc([N+](=O)[O-])ccc1N1CCCC1)c1ccccn1,48.5*,21.6*,0.2%,-9.5%,-4.1%,-3.4%
CC(/C=N/NC(=O)c1cccs1)=C\c1ccccc1,144.9*,41.8*,0.5%,-6.6%,-0.3%,3.1%
Cc1cc(C)c(NC(=O)Cn2nc(-c3ccncc3)ccc2=O)c(C)c1,.,.,.,-5.7%,.,.
Cc1ccc(C)c(OCCn2c(CCNC(=O)C3CCCCC3)nc3ccccc32)c1,11.1,0.9,.,.,.,.
